# Assay results as given in the supplement of paper PMC6953052.
# Structures can show the parent of a compound that is named as a salt. Whole data set: some 1,700 compounds, median “fraction of GFP-LC3-positive cells (≥5 vesicles/cell)” near 0.43, cut for the highest 2% near 0.81. The full list was thinned out, with the highest values kept by preference.
# Tested on: CbCln3 Δex7/8/Δex7/8 GFP-LC3 cerebellar neuronal cells
# Assay: fraction of GFP-LC3-positive cells (≥5 vesicles/cell); higher = more autophagosome accumulation
# In short: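 Compound (~50 nL in DMSO) was pin-transferred in duplicate onto wild-type or mutant CbCln3 cerebellar cells stably expressing GFP-LC3, seeded at 2 × 10^3/well in 384-well plates, for 24 h at 33 °C. After fixation in 3.2% PFA, three fields per well were imaged at 10×. The value reported is the duplicate average of the fraction of cells meeting a vesicle-count threshold, with CellProfiler counting GFP-LC3 vesicles per cell and out-of-focus images excluded. Cells met the threshold at 5 or more vesicles.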
row,Compound,fraction of GFP-LC3-positive cells
1,C=C(C)[C@H]1O[C@H]2CC[C@@]3(C)[C@@](O)(CC[C@H]4[C@@H]5OC(C)(C)[C@H]6C[C@@H]7C(=C)Cc8c(Cl)cc9[nH]c(c5c9c8[C@@]76O)[C@@]43C)[C@]23O[C@@H]3[C@H]1O,0.866
2,CC[C@H]1CN2CCc3cc(OC)c(OC)cc3[C@@H]2C[C@@H]1C[C@H]1NCCc2cc(OC)c(OC)cc21.Cl.Cl [Emetine dihydrochloride],0.546
3,Br.C[C@@H]1NCCc2cc(O)c(O)cc21 [Salsolinol hydrobromide],0.504
4,C/C=C(/C)C(=O)O[C@H]1C(C)=C2[C@H]([C@@H]1OC(=O)CCCCCCC)[C@@](C)(OC(C)=O)C[C@H](OC(=O)CCC)[C@@]1(O)[C@H]2OC(=O)[C@@]1(C)O,0.847
5,"N=C(N)NOCC[C@H](N)C(=O)O.O.O=S(=O)(O)O [Canavanine sulfate monohydrate (L,+)]",0.416
6,CCCC(C)(COC(N)=O)COC(=O)NC(C)C (stereo not given) [Carisoprodol],0.466
7,C[N+](C)(C)CCCCCCCCCC[N+](C)(C)C.[Br-].[Br-] [Decamethonium bromide],0.418
8,C/C1=C/C(=O)O[C@@H]2C[C@@H](CC[C@H](C)/C=C\CC1)O[C@@](O)([C@@H]1CSC(=O)N1)C2 [Latrunculin B],0.84
9,C[C@@]12N[C@@H](Cc3ccccc31)c1ccccc12.O=C(O)/C=C\C(=O)O [(-)-MK 801 hydrogen maleate],0.432
10,CC(=O)c1c(O)c(C)c(O)c(Cc2c(O)c3c(c(C(=O)/C=C/c4ccccc4)c2O)OC(C)(C)C=C3)c1O,0.551
11,CC(=O)c1c(O)c(C)c(O)c(Cc2c(O)c3c(c(C(=O)/C=C/c4ccccc4)c2O)OC(C)(C)C=C3)c1O [Rottlerin],0.553
12,CC(=O)O[C@H]1CC[C@@]2(C)C(=CC[C@@H]3[C@@H]2CC[C@]2(C)C(=O)CC[C@@H]32)C1 [Dehydroisoandosterone 3-acetate],0.384
13,CN1C(CC(O)c2ccccc2)CCCC1CC(O)c1ccccc1.Cl (stereo not given) [Lobelanidine hydrochloride],0.433
14,COc1ccc2c(c1O)-c1c(OC)c(OC)cc3c1[C@H](C2)N(C)CC3 [Isocorydine (+)],0.379
15,"COc1ccc2c(c1OC)CN1CCc3cc4c(cc3C1C2)OCO4 (stereo not given) [(d,l)-Tetrahydroberberine]",0.303
16,COc1cc2c(cc1O)[C@@H]1Cc3ccc(OC)c(O)c3CN1CC2 [Scoulerine],0.821
17,C[C@H]1O[C@@H](OC2CC[C@]3(C=O)[C@H]4CC[C@]5(C)[C@@H](C6=CC(=O)OC6)CC[C@]5(O)[C@@H]4CC[C@]3(O)C2)C[C@H](O)[C@@H]1O (stereo not given in full) [Helveticoside],0.378
18,N#CC(C#N)=Cc1ccc(O)cc1 [Tyrphostin-8],0.461
19,CCN1C[C@@]2(COC)C3[C@@H](OC)[C@H]4[C@@H]1[C@@]3(C1C[C@@]3(O)[C@H](OC(=O)c5ccccc5)C1[C@]4(OC(C)=O)[C@@H](O)[C@H]3OC)[C@@H](OC)C[C@H]2O (stereo not given in full) [Aconitine],0.413
20,Cc1nccc2c1[nH]c1ccccc12.Cl [Harmane hydrochloride],0.55

row,Compound,fraction of GFP-LC3-positive cells
1,Cc1c2ccncc2c(C)c2c1[nH]c1ccccc12 [Ellipticine],0.954
2,O=C(CCCN1CCC(n2c(=O)[nH]c3ccccc32)CC1)c1ccc(F)cc1 [Benperidol],0.358
3,COC1=C[C@@H]2C3=C([C@@H]2C1=O)[C@@H](NC(C)=O)CCc1cc(OC)c(OC)c(OC)c13 [Lumicolchicine gamma],0.401
4,COc1cc2c(c(OC)c1OC)-c1ccc(O)c(=O)cc1[C@@H](N)CC2 [Trimethylcolchicinic acid],0.415
5,COc1cc2c(c(OC)c1OC)-c1ccc(OC)c(=O)cc1[C@@H](NC(C)=O)CC2 [Colchicine],0.906
6,CC[C@@H]1/C=C/C=C/C[C@H](C)[C@@H](O)[C@](C)(O)C(=O)[C@H](C)[C@@H](O)[C@H](C)C(=O)[C@H](C)[C@@H](O)[C@H](C)/C=C/C(=O)O[C@H]2[C@@H](C)[C@@H](CC1)O[C@@]1(CC[C@@H](C)[C@@H](C[C@H](C)O)O1)[C@@H]2C [oligomycin A],0.578
7,CC1=C2C[C@H]3[C@@H](CC=C4C[C@@H](O)CC[C@@]43C)[C@@H]2CC[C@]12O[C@@H]1C[C@H](C)CN[C@H]1[C@H]2C [cyclopamine],0.448
8,CCCCC/C=C\C/C=C\C/C=C\C/C=C\CCCC(=O)NCC(=O)O,0.263
9,CCCCC/C=C\C/C=C\C/C=C\C/C=C\CCCC(=O)NCC(=O)O [N-Arachidonoylglycine],0.376
10,CCCCC/C=C\C/C=C\C/C=C\C/C=C\CCCC(=O)NCc1ccc(O)c(OC)c1 [Arvanil],0.848
11,CCCCC/C=C\C/C=C\C/C=C\C/C=C\CCCC(=O)NCCc1ccc(O)c(O)c1 [Arachidonoyl dopamine],0.658
12,CC(C)NCC(O)c1ccc(N)c(C#N)c1 (stereo not given),0.462
13,COc1cc([C@@H]2c3cc4c(cc3[C@H](O)[C@H]3COC(=O)[C@H]23)OCO4)cc(OC)c1OC [Podophyllotoxin],0.884
14,COc1ccc2c(c1OC)C(=O)O[C@@H]2[C@H]1c2cc3c(cc2CCN1C)OCO3.Cl [Hydrastine hydrochloride],0.423
15,Cl.Cl.Fc1ccc(C(OCCN2CCN(CCCc3ccccc3)CC2)c2ccc(F)cc2)cc1,0.168
16,CO/C1=C\C(C)=C\[C@@H](C)[C@@H](O)[C@@H](C)C/C(C)=C/C=C/[C@H](OC)[C@@H]([C@@H](C)[C@@H](O)[C@H](C)[C@@]2(O)C[C@@H](O)[C@H](C)[C@@H](C(C)C)O2)OC1=O [bafilomycin A1],0.924
17,O[C@H]1[C@H]2[C@H](O)CCCN2C[C@H]1O [swainsonine],0.371
18,CN1CCC2=C[C@H](O)[C@H]3OC(=O)c4cc5c(cc4[C@H]3[C@@H]21)OCO5 [Hippeastrine hydrobromide],0.407
19,CN1CCc2cc3c(cc2[C@H]1[C@@H]1OC(=O)c2c1ccc1c2OCO1)OCO3 [Bicuculline (+)],0.326
20,CN1Cc2c(ccc3c2OCO3)[C@@H]2[C@H]1c1cc3c(cc1C[C@@H]2O)OCO3.O [Chelidonine (+)],0.93
